Compound activity as filed in PubChem BioAssay.
Hits are enriched below; roughly 1.2% of the tested compounds scored in any of these assays.
RN4220 kill – kills Staphylococcus aureus RN4220; inhibition, % (test concentration not listed); S. aureus RN4220 growth, OD600, 16 h; AID 1259311; 330,000 tested, 0.33% active; in the data active = inhibition above about 85%
ugtP null kill – kills S. aureus RN4220 lacking UgtP; S. aureus RN4220 ugtP deletion, OD600 growth, 16 h; growth inhibition, % (test concentration not listed); 330,000 tested, 0.54% active; AID 1259309; in the data active = growth inhibition above about 68%
TcdB GH inh – inhibitors of Clostridioides difficile toxin B glycohydrolase; 350,000 tested, 0.24% active; inhibition, % at 9.99 µM; TcdB glycohydrolase enzymatic assay, plate reader; in the data active = inhibition above about 10%
PfHsp40 rescue – compounds rescuing yeast from Plasmodium falciparum HSP40 toxicity; S. cerevisiae expressing PfHsp40, growth rescue, ATP luminescence; growth rescue, % at 12.5 µM; 340,000 tested, 0.68% active; in the data active = growth rescue above about 28%, passing the limit was not always enough; inconclusive = no clear call, values can overlap the other calls;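 also: yeast W303a lacking pdr1 and pdr3 grown in galactose medium; growth measured after three days at 30 °C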
PrP UTR inh – suppresses PrP 5' UTR mRNA reporter expression; cell-based PrP 5' UTR mRNA reporter, plate reader; inhibition, % (concentration not given with the values); 340,000 tested, 0.35% active; AID 488862; in the data active = inhibition above about 52%
PrP 5UTR single – prion 5' UTR mRNA inhibition, cherry-pick retest | 1,100 tested, 48% active | shares compounds with PrP UTR inh | inhibition, % at 2.5 µM | cell-based prion protein 5' UTR reporter, plate reader; in the data active = inhibition above about 54%; inconclusive = no clear call, values can overlap the other calls
Each line names hits and unclear results; the compound was inactive in the other large screens (follow-up assays come after a bar, where shown); ! = not confirmed by another sample.

COc1cc(C2c3cc4c(cc3OC(NNC(N)=O)C2C)OCO4)cc(OC)c1OC (stereo not drawn)	PrP UTR inh 52 (no result: RN4220 kill, ugtP null kill) | PrP 5UTR single 87
Cn1c(=O)oc2cc(S(=O)(=O)N3CCC(C(=O)N4CC=C(c5ccccc5)CC4)CC3)ccc21	PrP UTR inh 61 | PrP 5UTR single inactive
Cc1noc(C)c1NC(=O)N(C)C[C@H]1Oc2c(NS(C)(=O)=O)cccc2C(=O)N([C@@H](C)CO)C[C@@H]1C	none (no result: RN4220 kill, ugtP null kill, PfHsp40 rescue, PrP UTR inh)
C[C@@H]1O[C@@H](O[C@@H]2C=C3CCC4C(CC[C@]5(C)[C@@H](c6ccc(=O)oc6)CC[C@]45O)[C@@]3(C)CC2)[C@H](O)[C@H](O)[C@H]1O (stereo partly drawn)	PrP UTR inh 94 (no result: RN4220 kill, ugtP null kill) | PrP 5UTR single 94
Cn1c(-c2ccccc2)cc2onc(-c3ccccc3)c2c1=O	PrP UTR inh 63 | PrP 5UTR single inactive
COc1cc(C=O)c(Br)cc1OCc1ccc(C)cc1	none (no result: TcdB GH inh)
O=C(CNCc1ccco1)Nc1ccc(N2CCCCCC2)cc1	PrP UTR inh 82.7 | PrP 5UTR single inactive
COCCn1c(C)cc(C(=O)COC(=O)c2cc3c(s2)CCC3)c1C	none (no result: TcdB GH inh)
O=C(O)C1(Br)CC12c1ccccc1-c1ccccc12 (stereo not drawn)	PrP UTR inh 54 (no result: RN4220 kill, ugtP null kill) | PrP 5UTR single inactive
Cc1c(CCC(=O)O)c(=O)oc2cc3occ(-c4ccc(Cl)cc4)c3cc12	none
CCN(C[C@H]1N[C@@](Cc2ccccc2)(C(=O)OC)[C@H]2C(=O)N(C)C(=O)[C@@H]12)S(=O)(=O)c1ccc(C(C)(C)C)cc1	PrP UTR inh 59.5 | PrP 5UTR single inactive
CC(C)(C)c1ccc(-c2noc(CCC(=O)Nc3cccnc3)n2)cc1	PrP UTR inh 65 (no result: RN4220 kill, ugtP null kill) | PrP 5UTR single inactive
COP(=O)(OC)c1nc(-c2cccc3ccccc23)oc1N1CCCCC1	none
COc1cccc(C=NNC(=O)c2ccc(CN3c4cccc5cccc(c45)S3(=O)=O)cc2)c1	none (no result: TcdB GH inh, PfHsp40 rescue, PrP UTR inh)
O=C(NCc1cccnc1)c1cc2ccccc2oc1=O	none
CC(=O)OC(C)(C)/C=C/C(=O)C(C)(O)C1C(O)CC2(C)C3CC=C4C(CC(O)C(=O)C4(C)C)C3(C)C(=O)CC12C (stereo not drawn)	PrP UTR inh 80.5 (no result: RN4220 kill, ugtP null kill) | PrP 5UTR single 90.4
ON=C1CCCSc2ccccc21	none (no result: TcdB GH inh, PfHsp40 rescue, PrP UTR inh)
C[C@H](CO)N1C[C@H](C)[C@@H](CN(C)S(=O)(=O)c2cccs2)Oc2c(NC(=O)C3CCOCC3)cccc2C1=O	none (no result: RN4220 kill, ugtP null kill, PfHsp40 rescue, PrP UTR inh)
O=C1OCC2=C1C(c1ccc(F)cc1)c1cc3c(cc1N2)OCCO3 (stereo not drawn)	PrP UTR inh 54 | PrP 5UTR single 88
CCOC(=O)CSc1nc2sc(C)c(C)c2c(=O)n1C	none (no result: TcdB GH inh)
Oc1ccc(-[n+]2c(-c3ccccc3)cc(-c3ccccc3)cc2-c2ccccc2)cc1	none (no result: RN4220 kill, ugtP null kill)
S=c1nc(C2COc3ccccc3O2)[nH][nH]1 (stereo not drawn)	none
C[C@@H]1CN([C@H](C)CO)C(=O)c2cccc(NC(=O)c3ccncc3)c2O[C@H]1CN(C)C(=O)Nc1ccc(C(F)(F)F)cc1	none (no result: RN4220 kill, ugtP null kill, PfHsp40 rescue, PrP UTR inh)
CC(C)(C)c1ccc(C(=O)Nc2ccc(CC(=O)O)cc2)o1	PrP UTR inh 72 (no result: TcdB GH inh) | PrP 5UTR single 75
CC(C)(C)NC(=O)COC(=O)C1c2ccccc2Oc2ccccc21	none
O=C(NN=Cc1cccnc1)c1cc(-c2ccc(Br)cc2)nc2ccccc12	none (no result: TcdB GH inh, PfHsp40 rescue, PrP UTR inh)
CC(=O)c1ccc(NC(=O)c2ccc([N+](=O)[O-])o2)cc1	none
O=C1OCC2=C1C(c1ccc(F)cc1)c1cc3c(cc1N2)OCO3 (stereo not drawn)	none (no result: TcdB GH inh)
N#CC1(Nc2ccc(S(N)(=O)=O)cc2)CCCC1	PrP UTR inh 74 (no result: RN4220 kill, ugtP null kill) | PrP 5UTR single inactive
